# “And” between values parts separate entries of the source, which are not always exact repeats. Equal values may be shown once. Inconclusive results are not listed. The source holds several records for some structures; these can differ, active in one and inactive in another. The source made the active and inactive calls. Rule for the calls, unless noted: active = hit-call score of the fitted dose curve at least 0.9, where 1 is the maximum; inactive = score below 0.9.
# What was measured:
# [1] = CCTE_Shafer_MEA_acute_cross_correlation_HWHM: CCTE's Neural Acute Assay for Cross Correlation at Half Width at Half Maximum, Shafer Lab (AID 2284026);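 note: percent change per well from pre-dose baseline in spike cross-correlogram half width; hits are a decrease in cross-correlogram half width relative to DMSO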;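 for outcome: spontaneous network firing of rat primary cortical neurons on multiwell microelectrode arrays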
# In short: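 Rat primary cortical neurons on 48-well MEA plates; 40-min baseline and 40-min post-exposure recordings at 37 C on DIV 13 or 15, compounds 0.03-40 uM. Spikes detected at 8x rms noise; percent change in cross-correlogram HWHM per well vs baseline.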
# [2] = CCTE_Shafer_MEA_acute_synchrony_index: CCTE's Neural Acute Assay for Synchrony, Shafer Lab (AID 2284027);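 note: network synchrony index of spontaneous spiking in primary rat cortical neurons on MEAs; fitted for loss of signal so actives lower synchrony relative to DMSO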
# In short: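 The synchrony index is taken as percent change per well between a 40 min baseline and a 40 min recording with compound (0.03–40 uM), at 37C. Rat cortical cultures on multiwell MEAs at DIV 13 or 15, spike threshold 8× rms noise.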
# [3] = CCTE_Shafer_MEA_dev_firing_rate_mean: CCTE's Neural Network Formation Assay for Mean Firing Rate, Shafer Lab (AID 2284031);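 for AC50: curve fitted for loss of firing so AC50 reflects decreased mean firing rate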
# In short: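 Spike frequency (spikes/recording length, averaged over active electrodes) was recorded on days 5, 7, 9 and 12 and collapsed to AUC; rat cortical cultures received compound continuously over 12 days of network development.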
# [4] = CCTE_Shafer_MEA_dev_active_electrodes_number: CCTE's Neural Network Formation Assay for Number of Active Electrodes, Shafer Lab (AID 2284040; active = hit-call score of the fitted dose curve at least 0.9, where 1 is the maximum;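 for AC50: potency for loss of active electrodes versus DMSO so lower counts are hits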)
# In short: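 Counts electrodes per well firing at least 5 spikes/min, recorded on days 5, 7, 9 and 12 in rat cortical cultures dosed continuously from plating (treatment refreshed DIV 5, 9). Value is the area under the curve over recordings, fitted downward relative to DMSO.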
# [5] = CCTE_Shafer_MEA_dev_burst_rate: CCTE's Neural Network Formation Assay for Burst Rate, Shafer Lab (AID 2284042);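 for AC50: potency for loss of burst rate below DMSO control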
# In short: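 Primary rat cortical neurons on PEI-coated 48-well MEA plates (laminin added with cells at plating) (16 electrodes/well), exposed from plating to day 12, dosing renewed at DIV 5 and 9. Burst rate averaged over active electrodes, recorded DIV 5, 7, 9, 12, summarized as AUC; loss versus DMSO.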
# [6] = molecular target: Estrogen receptor (Homo sapiens) (UniProt P03372); experiment: CCTE_Deisenroth_AIME_384WELL_LUC_Active: CCTE's 384-well Estrogen Receptor Transactivation Assay with AIME metabolic competence (ERTA luciferase; metabolism positive), Deisenroth Lab (AID 2284030; active = hit-call score of the fitted dose curve at least 0.9, where 1 is the maximum)
# Chain of Estrogen receptor (Homo sapiens) (P03372 whole entry, looked up): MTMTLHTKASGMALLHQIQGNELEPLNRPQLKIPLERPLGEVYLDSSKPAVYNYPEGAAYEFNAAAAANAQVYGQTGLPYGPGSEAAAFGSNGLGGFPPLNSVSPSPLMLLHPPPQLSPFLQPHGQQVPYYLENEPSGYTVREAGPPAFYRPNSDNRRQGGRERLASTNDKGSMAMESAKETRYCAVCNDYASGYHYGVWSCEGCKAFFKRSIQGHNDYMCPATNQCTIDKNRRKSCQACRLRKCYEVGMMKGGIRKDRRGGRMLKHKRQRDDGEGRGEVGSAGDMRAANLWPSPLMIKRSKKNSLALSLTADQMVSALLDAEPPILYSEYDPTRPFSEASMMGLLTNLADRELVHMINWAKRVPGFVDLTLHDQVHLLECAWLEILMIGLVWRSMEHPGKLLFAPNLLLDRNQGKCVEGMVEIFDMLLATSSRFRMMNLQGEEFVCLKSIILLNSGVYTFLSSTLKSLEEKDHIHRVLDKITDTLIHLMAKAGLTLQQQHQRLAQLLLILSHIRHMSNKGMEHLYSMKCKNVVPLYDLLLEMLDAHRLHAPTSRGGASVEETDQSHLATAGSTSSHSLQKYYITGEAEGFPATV
# In short: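 Chemicals (10-point, 0.002-200 uM) were first incubated 2 hours with alginate-immobilized induced male Sprague Dawley rat liver S9. The conditioned medium was then applied to VM7Luc4E2 cells for 24 hours, with ER luciferase induction read by luminescence relative to 17beta-estradiol.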
# [7] = CCTE_Deisenroth_AIME_384WELL_CTox_Active: Cytotoxicity Assessment (CTOX) in CCTE's 384-well Estrogen Receptor Transactivation Assay with AIME metabolic competence (metabolism positive), Deisenroth Lab (AID 2284037; active = hit-call score of the fitted dose curve at least 0.9, where 1 is the maximum;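 note: chemicals first conditioned 2 h by alginate-bound induced rat liver S9 before cells; activity means signal loss indicating cell death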)
# In short: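 VM7Luc4E2 breast cells received medium pre-incubated 2 h with chemical over alginate microspheres holding induced male Sprague Dawley rat liver S9; viability read 24 h later by protease-substrate fluorescence. Loss of signal, bidirectional fit, 0.002–200 uM.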
# [8] = molecular target: Estrogen receptor (Homo sapiens) (UniProt P03372); experiment: CCTE_Deisenroth_AIME_384WELL_LUC_Inactive: CCTE's 384-well Estrogen Receptor Transactivation Assay without AIME metabolic competence (ERTA luciferase; metabolism negative), Deisenroth Lab (AID 2284038; active = hit-call score of the fitted dose curve at least 0.9, where 1 is the maximum;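 note: hits raise estrogen receptor luciferase signal so potencies reflect agonists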)
# In short: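 VM7Luc4E2 ER transactivation, luciferase bioluminescence after 24 h, using medium pre-incubated 2 h with S9-free alginate microspheres. Concentrations 0.002–200 uM; gain of signal fitted relative to 17beta-estradiol.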
# [9] = CCTE_Deisenroth_AIME_384WELL_CTox_Inactive: Cytotoxicity Assessment (CTOX) in CCTE's 384-well Estrogen Receptor Transactivation Assay without AIME metabolic competence (metabolism negative), Deisenroth Lab (AID 2284039; active = hit-call score of the fitted dose curve at least 0.9, where 1 is the maximum;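 note: cell viability via live-cell protease substrate cleaved to fluorescent probe; cells exposed 24 h to medium preincubated 2 h with alginate-water beads without S9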)
# In short: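 VM7Luc4E2 cells, metabolism-negative arm: test chemicals (0.002–200 uM, 10 points) pre-incubated 2 h with alginate-water microspheres, then medium transferred to cells for 24 h. Viability read as protease-substrate cleavage to fluorescent probe; loss-of-signal, bidirectional fitting.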
# [10] = molecular target: Estrogen receptor (Homo sapiens) (UniProt P03372); experiment: CCTE_Deisenroth_AIME_384WELL_LUC_Shift: CCTE's 384-well Estrogen Receptor Transactivation Assay with AIME metabolic competence data shift (ERTA luciferase; difference in metabolism positive and negative), Deisenroth Lab (AID 2284041);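 note: shift is response with S9 minus without S9 so positive means metabolism raised ER signal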
# In short: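 Here, parent compounds undergo 2 h phase I metabolism by PB/BNF-induced rat S9 before 24 h transactivation in VM7Luc4E2 cells; the curve models S9-positive minus S9-negative response over a 10-point series.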
smiles,measurement,setting,value
CNC(=O)CSP(=S)(OC)OC,outcome,[1],inactive
same,outcome,[2],inactive
same,AC50,[3],79.3 µM (active)
same,outcome,[3],inactive
same,AC50,[4],77.4 µM (active) and 18.9 µM (active)
same,AC50,[5],78.2 µM (active)
same,outcome,[5],inactive
O=S1OCC2C(CO1)C1(Cl)C(Cl)=C(Cl)C2(Cl)C1(Cl)Cl (stereo not given),AC50,[1],19.8 µM (active)
same,outcome,[1],inactive
same,AC50,[2],23.7 µM (active)
same,outcome,[2],inactive
same,AC50,[6],13.8 µM (active)
same,outcome,[3],inactive
same,outcome,[7],inactive
same,AC50,[8],12 µM (active)
same,outcome,[9],inactive
same,AC50,[4],8.87 µM (active)
same,outcome,[10],inactive
same,AC50,[5],8.87 µM (active)
CC1(c2ccc(Oc3ccccc3)cc2)OC(=O)N(Nc2ccccc2)C1=O (stereo not given),AC50,[3],8.59 µM (active)
same,AC50,[4],4.84 µM (active)
same,AC50,[5],7.84 µM (active)
CCCN(CCC)c1c([N+](=O)[O-])cc(C(F)(F)F)cc1[N+](=O)[O-],outcome,[1],inactive
same,outcome,[2],inactive
same,outcome,[6],inactive
same,outcome,[8],inactive
same,outcome,[10],inactive
OCCOc1ccccc1,AC50,[6],34 µM (active)
same,outcome,[7],inactive
same,AC50,[8],43.5 µM (active)
same,outcome,[9],inactive
same,AC50,[10],23.8 µM (active)
CC(C)OC(=O)Nc1cccc(Cl)c1,AC50,[1],20 µM (active)
same,AC50,[2],20 µM (active)
ClC1C(Cl)C(Cl)C(Cl)C(Cl)C1Cl (stereo not given),outcome,[1],inactive
same,AC50,[2],1.22 µM (active)
same,outcome,[3],inactive
same,outcome,[4],inactive
same,outcome,[5],inactive
CCc1ccc(C(=O)NN(C(=O)c2cc(C)cc(C)c2)C(C)(C)C)cc1,outcome,[6],inactive
same,outcome,[7],inactive
same,outcome,[8],inactive
same,outcome,[9],inactive
same,outcome,[10],inactive
COP(=O)(OC)OC=C(Cl)Cl,outcome,[6],inactive
same,AC50,[3],9.72 µM (active)
same,outcome,[3],inactive
same,outcome,[7],inactive
same,outcome,[8],inactive
same,AC50,[4],5.4 µM (active)
same,outcome,[4],inactive
same,outcome,[10],inactive
same,AC50,[5],1.16 µM (active)
same,outcome,[5],inactive
C[C@H]1[C@H](c2ccc(Cl)cc2)SC(=O)N1C(=O)NC1CCCCC1,AC50,[1],23.5 µM (active)
same,AC50,[2],20 µM (active)
same,outcome,[6],inactive
same,outcome,[7],inactive
same,outcome,[8],inactive
same,outcome,[9],inactive
same,outcome,[10],inactive
O=[N+]([O-])/N=C1\NCCN1Cc1ccc(Cl)nc1,outcome,[1],inactive
same,outcome,[2],inactive
same,outcome,[3],inactive
same,outcome,[4],inactive
same,outcome,[5],inactive
N#CN,outcome,[1],inactive
same,outcome,[2],inactive
Oc1cc(Cl)ccc1Oc1ccc(Cl)cc1Cl,AC50,[1],20 µM (active)
same,AC50,[2],5 µM (active)
same,AC50,[3],10 µM (active)
same,outcome,[9],inactive
same,AC50,[4],9.79 µM (active)
same,AC50,[5],8.47 µM (active)
O=S(=O)(O)C(F)(F)C(F)(F)C(F)(F)C(F)(F)C(F)(F)C(F)(F)C(F)(F)C(F)(F)F,outcome,[1],inactive
same,outcome,[2],inactive
same,outcome,[3],inactive
same,AC50,[9],100 µM (active)
same,AC50,[4],50 µM (active)
same,outcome,[4],inactive
same,AC50,[5],3.81 µM (active)
same,outcome,[5],inactive
CCC(C)(C)C(=O)OC1=C(c2ccc(Cl)cc2Cl)C(=O)OC12CCCCC2,AC50,[1],0.106 µM (active)
same,outcome,[1],inactive
same,AC50,[2],5.2 µM (active)
same,outcome,[2],inactive
same,outcome,[3],inactive
same,outcome,[4],inactive
same,outcome,[5],inactive
CC1(C)C(C=C(Cl)Cl)C1C(=O)OC(C#N)c1ccc(F)c(Oc2ccccc2)c1 (stereo not given),AC50,[1],15 µM (active)
same,outcome,[1],inactive
same,AC50,[2],117 nM (active) and 558 nM (active)
same,AC50,[3],1.15 µM (active) and 9.57 µM (active)
same,outcome,[3],inactive
same,AC50,[4],10 µM (active) and 26.4 µM (active) and 10.4 µM (active)
same,AC50,[5],1.07 µM (active) and 259 nM (active)
same,outcome,[5],inactive
CCC(C)Nc1c([N+](=O)[O-])cc(C(C)(C)C)cc1[N+](=O)[O-] (stereo not given),outcome,[1],inactive
same,outcome,[2],inactive
same,AC50,[6],11.1 µM (active)
same,outcome,[7],inactive
same,AC50,[8],12.4 µM (active)
same,outcome,[9],inactive
same,AC50,[10],8.77 µM (active)
Oc1ccc(Cl)cc1Cc1ccccc1,AC50,[2],5.05 µM (active)
CC[C@H](C)[C@H]1O[C@]2(C=C[C@@H]1C)C[C@@H]1C[C@@H](C/C=C(\C)[C@@H](O[C@H]3C[C@H](OC)[C@@H](O[C@H]4C[C@H](OC)[C@@H](O)[C@H](C)O4)[C@H](C)O3)[C@@H](C)/C=C/C=C3\CO[C@@H]4[C@H](O)C(C)=C[C@@H](C(=O)O1)[C@]34O)O2 (tested in a mixture with another compound),AC50,[1],0.0109 µM (active)
same,AC50,[2],0.165 µM (active)
same,AC50,[3],0.611 nM (active) and 1.02 nM (active)
same,AC50,[4],3.93 nM (active) and 1.65 nM (active)
same,AC50,[5],1.57 nM (active) and 0.778 nM (active)
CCOC1Oc2ccc(OS(C)(=O)=O)cc2C1(C)C (stereo not given),AC50,[7],100 µM (active)
same,outcome,[8],inactive
same,AC50,[9],100 µM (active)
same,outcome,[10],inactive
O=C(O)C(F)(F)C(F)(F)C(F)(F)C(F)(F)C(F)(F)C(F)(F)C(F)(F)F,outcome,[3],inactive
same,outcome,[7],inactive
same,outcome,[9],inactive
same,AC50,[4],14.1 µM (active)
same,outcome,[4],inactive
same,outcome,[5],inactive

# From PubChem BioAssay (EPA / NIEHS)
